From PubChem BioAssay
Shown are actives, neighbours in structure and some others; about 3% of the full set was active somewhere.
Tau fibril FP – blocks human tau fibril formation measured by polarization; P10636; K18 P301L tau heparin fibrillization, Alexa594 FP, 6 h; Potency, µM (top dose mostly 57.7 µM), most hits filed as inhibitors; hit rate 0.39% among 280,000; AID 1468; also: nearly all actives have a fitted effect of over 55% in size
Target sequence (P10636 561-689 P618L limits assumed): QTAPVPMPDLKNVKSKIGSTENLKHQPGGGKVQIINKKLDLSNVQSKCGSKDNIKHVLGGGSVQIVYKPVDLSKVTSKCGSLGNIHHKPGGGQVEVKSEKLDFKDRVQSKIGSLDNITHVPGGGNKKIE
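Human K18 P301L fragment (15 uM unlabeled plus 0.24 uM Alexa 594-labeled) in 100 mM sodium acetate pH 7 with compound, aggregation induced by 20 uM heparin for 6 hr at 37 C. ThT (30 uM) added for 1 hr, then Alexa 594 FP read.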
Tau fibril ThT – blocks human tau fibril formation measured by thioflavin T; Potency, µM (series often up to 57.4 µM), usual class: inhibitors; AID 1460; P10636; recombinant tau K18 P301L, heparin-induced fibrillization, ThT fluorescence; hit rate 2.1% among 270,000; also: nearly all actives have a fitted effect of over 55% in size
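Recombinant human tau K18 fragment […] carrying P301L, 15 uM unlabeled plus 0.24 uM Alexa 594-labeled, was fibrillized with 20 uM heparin in 100 mM sodium acetate pH 7 for 6 hr at 37 C; 30 uM ThT fluorescence read after 1 hr.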
TRb-SRC2 inh – disrupts binding of human TR beta to SRC2; hit rate 0.065% among 280,000; Potency, µM (series often up to 106 µM), most hits filed as inhibitors; TRbeta-SRC2 peptide binding, fluorescence polarization; receptor liganded with 1 µM T3; P10828; also: nearly all actives have a fitted effect of over 50% in size
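Binding of a 20-amino-acid Texas Red SRC2 peptide (20 nM) to TRb ligand-binding domain (0.6 uM) with agonist T3 at 1 uM was followed by fluorescence polarization after a 5 hr room-temperature incubation.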
Tau fluor counter – counter-screen for tau fibril formation inhibitors; tau K18 P301L (four-repeat tau fragment) Alexa594 fluorescence, heparin fibrillization; hit rate 0.93% among 280,000; Potency, µM (doses to about 57.7 µM); also: nearly all actives have a fitted effect of over 55% in size
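Human K18 P301L tau (15 uM unlabeled plus 0.24 uM Alexa 594-labeled, final) in 100 mM sodium acetate pH 7 was mixed with compound and 20 uM heparin and incubated 6 hr at 37 C.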
TR SRC2 fluor cs – counter-screen for TRb-SRC2 inhibitors: fluorescence interference; hit rate 0.29% among 280,000; TRb/SRC2 Texas Red total fluorescence interference; AID 1479; Potency, µM (doses to about 106 µM); active = well fitted curve in either direction with a large enough effect; inconclusive = small, poorly fitted or top-dose-only effect
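Human TRb ligand-binding domain at 0.6 uM with 20 nM Texas Red SRC2 peptide in Tris buffer containing 1 uM T3 and 5% DMSO, incubated with compound 5 h at ambient temperature. Total fluorescence (555/632 nm) calculated as parallel + 2 × perpendicular.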
Of the large screens only hits and unclear results are named; the others gave an inactive call; [ ] = another dose, or the depositor's remark. Unless noted, calls follow the shape of the dose curve; as a rule, active = well fitted curve in the direction sought with a large enough effect; inconclusive = small, poorly fitted or top-dose-only effect, or another doubt; inactive = no such curve, though single readings can be large; an effect the other way counts as inactive or inconclusive.

CCN(CC)CCNC(=O)c1ccc(-c2nc(CS(=O)(=O)c3ccc(C)cc3)c(C)o2)cc1	Tau fibril FP inconclusive
O=C(N/N=C/c1cc(Cl)cc([N+](=O)[O-])c1O)c1cc(-c2ccccn2)nc2ccccc12	Tau fibril ThT 8.91µM, Tau fluor counter inconclusive
Nc1c(C(=O)O)ccc2c1C(=O)c1ccccc1C2=O	Tau fibril ThT 10µM, TR SRC2 fluor cs inconclusive
CCc1ccc(OC2=NS(=O)(=O)c3ccccc32)cc1	none
COCCCNC(=O)c1nn(-c2ccc(C)cc2)c(=O)n(C)c1=O	none
CC1CC(CC(=O)Nc2nc(-c3ccccc3)cs2)C(=O)O1 (stereo unspecified)	none
O=C(O)c1ccccc1C(=O)c1ccc(N2CCCC2)c([N+](=O)[O-])c1	none
CCOC(=O)c1c(NC(=O)/C=C/c2ccc(C(C)C)cc2)sc2c1CCC2	TR SRC2 fluor cs inconclusive
N#C/C(=C\c1ccc(Sc2ccc(Cl)cc2)o1)c1nc2ccccc2[nH]1	Tau fibril FP inconclusive, Tau fibril ThT inconclusive, Tau fluor counter 7.1µM[quencher]
COc1cccc(NC(=O)Nc2ccncc2)c1	none
C=CC1=C(C)/C(=C/c2[nH]c(Cc3[nH]c(/C=C4\NC(=O)C(C)=C4C=C)c(C)c3CCC(=O)O)c(CCC(=O)O)c2C)NC1=O	Tau fibril FP inconclusive, Tau fibril ThT 10µM, Tau fluor counter inconclusive
O=S(=O)(O)c1ccc(N=Nc2cc(S(=O)(=O)O)c3ccccc3c2O)c2ccccc12	TRb-SRC2 inh inconclusive, TR SRC2 fluor cs 100µM[fluorescent] (no result: Tau fibril FP, Tau fibril ThT, Tau fluor counter)
O=C(Nc1ccc(Cl)c(Cl)c1)Nc1nc(-c2ccccc2)cs1	Tau fibril FP 18µM, Tau fluor counter inconclusive
CCn1cc(/C=C/C(=O)Nc2ccn(Cc3c(F)c(F)cc(F)c3F)n2)cn1	Tau fibril FP inconclusive, Tau fibril ThT 22µM
COc1cccc(NC(=O)Nc2cc(-c3cn4cccnc4n3)ccc2OC)c1	Tau fibril ThT inconclusive, Tau fluor counter 20µM[quencher]
N#C/C(=C/c1ccc(N2CCCCC2)o1)C(=O)Nc1ccc2ccccc2c1	Tau fibril ThT 12.6µM, Tau fluor counter inconclusive
Oc1ccccc1/C=N/c1c(-c2ccco2)nc2ccccn12	Tau fibril FP inconclusive, Tau fibril ThT 22.4µM, TRb-SRC2 inh inconclusive, Tau fluor counter 22.4µM[quencher]
Cc1nc(-c2ccccc2)c(-c2ccccc2)[nH]1	none
CCOc1cc(-c2nc(-c3ccccc3)c(-c3cc([N+](=O)[O-])ccc3C)[nH]2)ccc1O	Tau fibril ThT inconclusive, Tau fluor counter 11.2µM[quencher]
O=C(Nc1ccc2nc(-c3ccc(Br)o3)[nH]c2c1)c1cccs1	Tau fibril ThT inconclusive, Tau fluor counter inconclusive
COc1cc(OC)c(C2C=C(c3ccc(C)cc3)Nc3c(C(=O)Nc4ccccc4)cnn32)cc1OC (stereo unspecified)	Tau fluor counter 17.8µM[quencher]
COc1cccc(NC(=O)Nc2cc(C(=O)O)ccc2C)c1	Tau fibril ThT inconclusive
COc1cccc(N2CCN(C(=O)CN3CCSc4ccc(S(=O)(=O)N(C)C)cc43)CC2)c1	none
O=C(Nc1ccc(N2CCC(c3ccccc3)C2)c(C(=O)O)c1)c1ccc(Cl)cc1 (stereo unspecified)	Tau fibril ThT inconclusive
C[Si]1(C)N[Si](C)(C)N[Si](C)(C)N1	none (no result: Tau fibril FP, Tau fibril ThT, Tau fluor counter)
CN1CCc2c(sc3c2C(=O)NC(c2cccs2)N3)C1 (stereo unspecified)	Tau fibril FP inconclusive, Tau fibril ThT 13µM, TRb-SRC2 inh inconclusive, TR SRC2 fluor cs 45µM[fluorescent]
COc1cccc(C(c2c(O)nc(SC)n(C)c2=O)c2c(O)nc(SC)n(C)c2=O)c1	Tau fibril FP inconclusive, Tau fibril ThT 12.6µM
N#Cc1cccc(CS(=O)(=O)c2ccccc2)c1	none
CN1CCc2c(sc3c2C(=O)NC(/C=C\c2ccccc2)N3)C1 (stereo unspecified)	Tau fibril ThT 18µM
CCOCCCNC(=O)/C(C#N)=C/c1ccc([N+](=O)[O-])o1	Tau fibril FP inconclusive, Tau fibril ThT 14µM
COc1cc([N+](=O)[O-])cc(/C=N/NC(=O)c2cncc(Br)c2)c1O	Tau fibril ThT 13µM
CC(=O)c1c(C)[nH]c(C2=NNC(=NC(C)(C)C)SC2)c1C	Tau fibril FP inconclusive, Tau fibril ThT inconclusive
